# According to PubChem BioAssay (EPA / NIEHS):
# Active and inactive are the calls of the source. Rule for the calls: active = hit-call score of the fitted dose curve at least 0.9, where 1 is the maximum; inactive = score below 0.9.
# What was measured:
# Conditions in all cases: mRNA level, 48 h; actives raise or lower the signal
# [1] = read-out: Potassium channel subfamily K member 1 (KCNK1), KCNK1 (gene 3775); experiment: LTEA_HepaRG_KCNK1: Life Technologies and Expression Analysis (LTEA) Assay for Potassium channel subfamily K member 1 (KCNK1) using HepaRG (AID 2283511)
# Outline: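 KCNK1 transcript measured by TaqMan qRT-PCR against three housekeeping genes, after HepaRG cells were treated 48 h with eight half-log concentrations (top 100 uM, 0.5% DMSO). Curves fitted bidirectionally relative to vehicle.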
# [2] = read-out: Keratin 19 (KRT19), KRT19 (gene 3880); experiment: LTEA_HepaRG_KRT19: Life Technologies and Expression Analysis (LTEA) Assay for Keratin 19 (KRT19) using HepaRG (AID 2283512)
# Outline: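 KRT19 transcript levels, measured by Fluidigm qRT-PCR against three housekeeping genes, are fitted for gain or loss of signal relative to DMSO. Human HepaRG cells receive test chemicals (top 100 uM, half-log steps, 0.5% DMSO) for 48 hours.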
# [3] = read-out: JUN Transcription Factor, JUN (gene 3725); experiment: LTEA_HepaRG_JUN: Life Technologies and Expression Analysis (LTEA) Assay for JUN Transcription Factor using HepaRG (AID 2283513)
# Outline: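 Read-out is JUN transcript level by TaqMan qRT-PCR, normalized to ACTB, GAPDH and POLR2A, after 48 h chemical treatment of HepaRG cells. Concentration-response spanned eight half-log points up to 100 uM in 0.5% DMSO.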
# [4] = read-out: Lipase C (LIPC), LIPC (gene 3990); experiment: LTEA_HepaRG_LIPC: Life Technologies and Expression Analysis (LTEA) Assay for Lipase C (LIPC) using HepaRG (AID 2283514)
# Outline: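 LIPC expression was quantified by qRT-PCR against three housekeeping genes (ACTB, GAPDH, POLR2A). Differentiated human HepaRG cells received eight half-log doses (top 100 uM, 0.5% DMSO) in duplicate for 48 h; fitting bidirectional relative to DMSO.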
# [5] = read-out: Lipoprotein lipase (LPL), LPL (gene 4023); experiment: LTEA_HepaRG_LPL: Life Technologies and Expression Analysis (LTEA) Assay for Lipoprotein lipase (LPL) using HepaRG (AID 2283515)
# Outline: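 LPL transcript levels quantified by TaqMan qRT-PCR against three housekeeping genes after 48 h chemical treatment of HepaRG cells. Eight-point half-log series from 100 uM in 0.5% DMSO, tested in duplicate; bidirectional fitting versus vehicle.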
# [6] = read-out: MicroRNA 122 (MIR122), gene 406906; experiment: LTEA_HepaRG_MIR122: Life Technologies and Expression Analysis (LTEA) Assay for MicroRNA 122 (MIR122) using HepaRG (AID 2283516); note: the transcript read is the microRNA miR-122
# Outline: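 Human liver HepaRG cultures receive test chemicals for 48 h at eight half-log concentrations from 100 uM. Expression is quantified by qRT-PCR with ACTB/GAPDH/POLR2A normalization and fitted bidirectionally against 0.5% DMSO.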
# [7] = read-out: matrix metalloproteinase-10 (MMP10), MMP10 (gene 4319); experiment: LTEA_HepaRG_MMP10: Life Technologies and Expression Analysis (LTEA) Assay for matrix metalloproteinase-10 (MMP10) using HepaRG (AID 2283517)
# Outline: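 Expression measured by TaqMan qRT-PCR with ACTB/GAPDH/POLR2A normalisation after 48 h chemical exposure of HepaRG cells. Eight half-log concentrations, top 100 uM, 0.5% DMSO vehicle, duplicates; gain or loss fitted against vehicle.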
# MYC, MYC (gene 4609) = experiment: LTEA_HepaRG_MYC: Life Technologies and Expression Analysis (LTEA) Assay for MYC using HepaRG (AID 2283518)
# Outline: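 HepaRG, ~100,000 cells/well, collagen I; 48 h plating; serum-free induction medium; 48 h dosing, duplicate, 100 uM top, half-log, 0.5% DMSO; total RNA → qRT-PCR MYC; gain/loss fit vs DMSO.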
# [8] = read-out: matrix metalloproteinase-3 (MMP3), MMP3 (gene 4314); experiment: LTEA_HepaRG_MMP3: Life Technologies and Expression Analysis (LTEA) Assay for matrix metalloproteinase-3 (MMP3) using HepaRG (AID 2283519)
# Outline: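 Fluidigm-based TaqMan qRT-PCR, normalized to ACTB, GAPDH and POLR2A and fitted bidirectionally versus 0.5% DMSO, measured transcript levels. Treatment: duplicate 48 h exposures of HepaRG cells, ~100,000/well, to eight half-log concentrations topping at 100 uM.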
# [9] = read-out: Paternally Expressed 10 (PEG10), PEG10 (gene 23089); experiment: LTEA_HepaRG_PEG10: Life Technologies and Expression Analysis (LTEA) Assay for Paternally Expressed 10 (PEG10) using HepaRG (AID 2283520);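 for AC50: PEG10 transcript by qRT-PCR normalised to ACTB GAPDH and POLR2A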
# Outline: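 Human HepaRG cultures are dosed for 48 h across an eight-point half-log series starting at 100 uM, with 0.5% DMSO as vehicle and baseline. Gain or loss of PEG10 transcript is measured by qRT-PCR and fitted in both directions.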
# [10] = read-out: Nuclear factor NF-kappa-B p105 subunit (Homo sapiens) (UniProt P19838); experiment: LTEA_HepaRG_NFKB1: Life Technologies and Expression Analysis (LTEA) Assay for Nuclear Factor Kappa B Subunit 1 (NFKB1) using HepaRG (AID 2283521);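 for outcome: differentiated human HepaRG liver cells in serum-free induction medium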
# Outline: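 HepaRG, 48 h exposure; 8-pt half-log series from 100 uM in 0.5% DMSO; duplicates. Readout: NFKB1 mRNA by qRT-PCR (Fluidigm arrays), housekeeping-normalized. Gain/loss fit vs DMSO baseline.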
# [11] = read-out: Protein phosphatase 2A (PPP2R4), PTPA (gene 5524); experiment: LTEA_HepaRG_PPP2R4: Life Technologies and Expression Analysis (LTEA) Assay for Protein phosphatase 2A (PPP2R4) using HepaRG (AID 2283522)
# Outline: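 Cells were plated, cultured 48 h, switched to serum-free induction medium, then dosed for 48 h (8 points, max 100 uM, 0.5% DMSO). RNA was isolated and PPP2R4 expression measured by TaqMan qRT-PCR.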
# [12] = read-out: Phosphatase and tensin (PTEN), PTEN (gene 5728); experiment: LTEA_HepaRG_PTEN: Life Technologies and Expression Analysis (LTEA) Assay for Phosphatase and tensin (PTEN) using HepaRG (AID 2283523)
# Outline: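 Read-out: TaqMan qRT-PCR of PTEN transcript, normalized to three housekeeping genes, fitted in both directions against 0.5% DMSO. Differentiated human HepaRG cultures received chemicals for 48 h, eight-point half-log series topping at 100 uM.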
# [13] = read-out: solute carrier (SLC22A1), SLC22A1 (gene 6580); experiment: LTEA_HepaRG_SLC22A1: Life Technologies and Expression Analysis (LTEA) Assay for solute carrier (SLC22A1) using HepaRG (AID 2283524);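 for AC50: differentiated human HepaRG liver cells in serum-free induction medium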
# Outline: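 Transcript level of SLC22A1 quantified by qRT-PCR (normalized to three housekeeping genes) after 48 h chemical exposure of HepaRG cells, eight concentrations up to 100 µM, half-log steps, 0.5% DMSO vehicle. Gain or loss relative to DMSO fitted bidirectionally.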
# [14] = read-out: Pyruvate Dehydrogenase Kinase 4 (PDK4), PDK4 (gene 5166); experiment: LTEA_HepaRG_PDK4: Life Technologies and Expression Analysis (LTEA) Assay for Pyruvate Dehydrogenase Kinase 4 (PDK4) using HepaRG (AID 2283525)
# Outline: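 Readout is qRT-PCR of PDK4 transcript, normalized to three housekeeping genes, with bidirectional fitting against 0.5% DMSO vehicle. Differentiated HepaRG cells were treated 48 h in serum-free induction medium, duplicate wells, eight-point half-log series topping at 100 uM.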
# [15] = read-out: Nuclear factor erythroid 2-related factor 2 (Homo sapiens) (UniProt Q16236); experiment: LTEA_HepaRG_NFE2L2: Life Technologies and Expression Analysis (LTEA) Assay for Nuclear factor erythroid 2-related factor 2 (NFE2L2) Transcription Factor using HepaRG (AID 2283527);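 note: TaqMan qRT-PCR transcript level normalised to ACTB GAPDH and POLR2A housekeeping genes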
# Outline: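 NFE2L2 transcript level was read by qRT-PCR (housekeeping ACTB/GAPDH/POLR2A normalisation) after 48 h chemical treatment of HepaRG in serum-free induction medium. Duplicate 8-point half-log curves, top 100 uM, 0.5% DMSO vehicle; up- or down-regulation fitted against vehicle.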
# [16] = read-out: succinate dehydrogenase complex iron sulfur subunit B (SDHB), SDHB (gene 6390); experiment: LTEA_HepaRG_SDHB: Life Technologies and Expression Analysis (LTEA) Assay for succinate dehydrogenase complex iron sulfur subunit B (SDHB) using HepaRG (AID 2283528)
# Outline: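 Readout is SDHB transcript level by qRT-PCR, normalised to three housekeeping genes and fitted bidirectionally against 0.5% DMSO vehicle. Human HepaRG cells were treated for 48 h at up to 100 uM.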
# [17] = read-out: Signal transducer and activator of transcription 3 (Homo sapiens) (UniProt P40763); experiment: LTEA_HepaRG_STAT3: Life Technologies and Expression Analysis (LTEA) Assay for Signal transducer and activator of transcription (STAT3) using HepaRG (AID 2283529)
# Outline: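 STAT3 transcript quantified by qRT-PCR against three housekeeping genes (ACTB, GAPDH, POLR2A), fitted both directions relative to DMSO. HepaRG cultures exposed 48 h to eight half-log concentrations, top 100 uM, 0.5% DMSO, serum-free induction medium.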
# [18] = read-out: solute carrier (SLCO1B1), SLCO1B1 (gene 10599); experiment: LTEA_HepaRG_SLCO1B1: Life Technologies and Expression Analysis (LTEA) Assay for solute carrier (SLCO1B1) using HepaRG (AID 2283530)
# Outline: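 HepaRG, serum-free induction medium, 48 h dosing, 8-pt half-log from 100 uM, 0.5% DMSO vehicle, duplicates. Readout: SLCO1B1 mRNA, qRT-PCR, ACTB/GAPDH/POLR2A normalization; up or down fit vs DMSO.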
# [19] = read-out: NAD(P)H dehydrogenase [quinone] 1 (NQO1), NQO1 (gene 1728); experiment: LTEA_HepaRG_NQO1: Life Technologies and Expression Analysis (LTEA) Assay for NAD(P)H dehydrogenase [quinone] 1 (NQO1) using HepaRG (AID 2283526)
# Outline: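 Transcript induction or suppression is quantified by qRT-PCR in human HepaRG liver cells dosed for 48 hours. Eight half-log concentrations topping at 100 uM are used, with 0.5% DMSO as vehicle and baseline.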
# Chain of Nuclear factor NF-kappa-B p105 subunit (Homo sapiens) (P19838 whole entry, looked up): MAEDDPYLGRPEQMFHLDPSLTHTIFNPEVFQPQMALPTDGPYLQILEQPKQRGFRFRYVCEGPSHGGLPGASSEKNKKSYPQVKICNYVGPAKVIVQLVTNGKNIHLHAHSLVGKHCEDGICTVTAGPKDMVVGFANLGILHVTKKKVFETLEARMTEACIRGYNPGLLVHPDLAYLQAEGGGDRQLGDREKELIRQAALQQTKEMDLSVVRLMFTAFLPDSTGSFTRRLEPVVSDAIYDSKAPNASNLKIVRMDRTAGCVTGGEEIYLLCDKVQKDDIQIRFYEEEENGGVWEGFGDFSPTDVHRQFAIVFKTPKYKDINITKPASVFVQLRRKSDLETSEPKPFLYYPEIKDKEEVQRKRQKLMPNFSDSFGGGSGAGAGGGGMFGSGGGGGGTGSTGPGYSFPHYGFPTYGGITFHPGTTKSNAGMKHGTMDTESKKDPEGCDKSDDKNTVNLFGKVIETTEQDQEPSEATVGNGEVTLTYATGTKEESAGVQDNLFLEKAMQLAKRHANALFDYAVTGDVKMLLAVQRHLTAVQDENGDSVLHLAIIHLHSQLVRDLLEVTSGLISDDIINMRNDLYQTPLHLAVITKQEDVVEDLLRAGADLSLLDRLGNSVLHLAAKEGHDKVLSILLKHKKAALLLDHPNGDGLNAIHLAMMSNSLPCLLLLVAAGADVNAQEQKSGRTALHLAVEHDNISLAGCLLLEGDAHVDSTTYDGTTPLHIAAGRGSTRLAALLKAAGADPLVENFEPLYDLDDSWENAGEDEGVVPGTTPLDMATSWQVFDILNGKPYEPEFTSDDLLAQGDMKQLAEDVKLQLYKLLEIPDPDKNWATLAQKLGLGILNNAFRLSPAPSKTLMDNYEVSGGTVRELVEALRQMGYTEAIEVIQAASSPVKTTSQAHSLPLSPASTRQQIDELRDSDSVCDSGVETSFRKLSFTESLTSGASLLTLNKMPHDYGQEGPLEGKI
# Chain of Signal transducer and activator of transcription 3 (Homo sapiens) (P40763 whole entry, looked up): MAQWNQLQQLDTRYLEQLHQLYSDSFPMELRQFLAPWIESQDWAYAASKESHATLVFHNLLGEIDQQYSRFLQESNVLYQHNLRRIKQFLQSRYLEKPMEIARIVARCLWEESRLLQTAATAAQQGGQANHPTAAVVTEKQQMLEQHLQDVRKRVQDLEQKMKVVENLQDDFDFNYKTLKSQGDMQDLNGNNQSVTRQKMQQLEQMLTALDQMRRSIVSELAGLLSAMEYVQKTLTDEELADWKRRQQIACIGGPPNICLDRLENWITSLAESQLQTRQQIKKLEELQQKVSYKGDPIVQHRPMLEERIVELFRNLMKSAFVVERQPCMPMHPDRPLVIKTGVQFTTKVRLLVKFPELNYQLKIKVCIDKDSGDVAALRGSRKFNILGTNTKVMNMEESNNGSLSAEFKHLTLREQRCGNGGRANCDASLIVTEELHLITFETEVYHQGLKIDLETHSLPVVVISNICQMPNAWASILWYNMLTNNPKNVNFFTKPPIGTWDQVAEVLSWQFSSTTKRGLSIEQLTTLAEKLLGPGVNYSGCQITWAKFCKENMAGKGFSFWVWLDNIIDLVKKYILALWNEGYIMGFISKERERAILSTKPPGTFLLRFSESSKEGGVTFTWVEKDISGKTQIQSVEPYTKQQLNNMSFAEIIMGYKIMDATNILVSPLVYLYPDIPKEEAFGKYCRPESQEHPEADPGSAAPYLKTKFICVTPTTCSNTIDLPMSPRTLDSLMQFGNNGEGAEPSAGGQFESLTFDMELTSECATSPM
# Chain of Nuclear factor erythroid 2-related factor 2 (Homo sapiens) (Q16236 whole entry, looked up): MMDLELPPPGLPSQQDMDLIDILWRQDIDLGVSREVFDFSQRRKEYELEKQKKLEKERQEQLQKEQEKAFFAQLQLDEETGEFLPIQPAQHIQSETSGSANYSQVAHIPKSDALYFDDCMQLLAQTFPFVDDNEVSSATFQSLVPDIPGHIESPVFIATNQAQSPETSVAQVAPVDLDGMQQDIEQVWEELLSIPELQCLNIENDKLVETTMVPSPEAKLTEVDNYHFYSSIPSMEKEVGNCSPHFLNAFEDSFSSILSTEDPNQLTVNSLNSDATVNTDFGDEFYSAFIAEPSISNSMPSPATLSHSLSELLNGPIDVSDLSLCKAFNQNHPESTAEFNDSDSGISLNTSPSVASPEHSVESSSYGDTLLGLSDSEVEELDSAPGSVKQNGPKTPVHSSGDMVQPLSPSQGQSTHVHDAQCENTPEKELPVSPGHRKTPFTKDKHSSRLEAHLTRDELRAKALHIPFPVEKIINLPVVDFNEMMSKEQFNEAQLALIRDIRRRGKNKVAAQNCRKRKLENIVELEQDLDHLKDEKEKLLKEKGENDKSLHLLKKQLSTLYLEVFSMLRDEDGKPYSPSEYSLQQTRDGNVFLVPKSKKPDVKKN
structure (smiles),measurement,setting,value
O=C(O)c1cc(N=Nc2ccc(S(=O)(=O)Nc3ccccn3)cc2)ccc1O,outcome,[1],inactive
same,outcome,[2],inactive
same,outcome,[3],inactive
same,outcome,[4],inactive
same,outcome,[5],inactive
same,outcome,[6],inactive
same,outcome,[7],inactive
same,outcome,"MYC, MYC (gene 4609)",inactive
same,outcome,[8],inactive
same,outcome,[9],inactive
same,outcome,[10],inactive
same,outcome,[11],inactive
same,outcome,[12],inactive
same,outcome,[13],inactive
same,outcome,[14],inactive
same,outcome,[15],inactive
same,outcome,[16],inactive
same,outcome,[17],inactive
same,outcome,[18],inactive
CCCN(C1CCN(C(=O)C2CCNCC2)CC1)[C@@H]1CCc2ccc(OC)cc2C1,outcome,[1],inactive
same,AC50,[2],13.6 µM (active)
same,outcome,[3],inactive
same,AC50,[4],69.6 µM (active)
same,outcome,[5],inactive
same,AC50,[6],80 µM (active)
same,outcome,[7],inactive
same,AC50,"MYC, MYC (gene 4609)",89.5 µM (active)
same,outcome,[8],inactive
same,AC50,[9],60.2 µM (active)
same,AC50,[10],0.304 µM (active)
same,outcome,[11],inactive
same,AC50,[13],83 µM (active)
same,outcome,[14],inactive
same,outcome,[19],inactive
same,outcome,[16],inactive
same,AC50,[17],0.256 µM (active)
same,AC50,[18],79.4 µM (active)
CC(C)=CCC/C(C)=C/CO,outcome,[1],inactive
same,outcome,[2],inactive
same,outcome,[3],inactive
same,outcome,[4],inactive
same,outcome,[5],inactive
same,outcome,[6],inactive
same,outcome,[7],inactive
same,outcome,"MYC, MYC (gene 4609)",inactive
same,outcome,[8],inactive
same,outcome,[9],inactive
same,outcome,[10],inactive
same,outcome,[11],inactive
same,outcome,[12],inactive
same,outcome,[13],inactive
same,outcome,[14],inactive
same,outcome,[15],inactive
same,outcome,[16],inactive
same,outcome,[17],inactive
same,outcome,[18],inactive
Nc1nc2ncc(CNc3ccc(C(=O)N[C@@H](CCC(=O)O)C(=O)O)cc3)nc2c(=O)[nH]1,outcome,[1],inactive
same,outcome,[2],inactive
same,outcome,[3],inactive
same,outcome,[4],inactive
same,outcome,[5],inactive
same,outcome,[6],inactive
same,outcome,[7],inactive
same,outcome,"MYC, MYC (gene 4609)",inactive
same,outcome,[8],inactive
same,outcome,[9],inactive
same,outcome,[10],inactive
same,outcome,[11],inactive
same,outcome,[12],inactive
same,outcome,[13],inactive
same,outcome,[14],inactive
same,outcome,[19],inactive
same,outcome,[15],inactive
same,outcome,[16],inactive
same,outcome,[17],inactive
same,outcome,[18],inactive
Nc1ccc(Nc2ccccc2)cc1,outcome,[1],inactive
same,AC50,[2],50 µM (active)
same,outcome,[3],inactive
same,AC50,[4],83.4 µM (active)
same,outcome,[5],inactive
same,outcome,[6],inactive
same,outcome,[7],inactive
same,outcome,"MYC, MYC (gene 4609)",inactive
same,outcome,[8],inactive
same,AC50,[9],79.9 µM (active)
same,outcome,[10],inactive
same,outcome,[11],inactive
same,outcome,[13],inactive
same,outcome,[14],inactive
same,outcome,[19],inactive
same,outcome,[16],inactive
same,outcome,[17],inactive
same,AC50,[18],35.4 µM (active)
CC(C)CCO,outcome,[1],inactive
same,outcome,[2],inactive
same,outcome,[3],inactive
same,outcome,[4],inactive
same,outcome,[5],inactive
same,outcome,[6],inactive
same,outcome,[7],inactive
same,outcome,"MYC, MYC (gene 4609)",inactive
same,outcome,[8],inactive
same,outcome,[9],inactive
same,outcome,[10],inactive
same,outcome,[11],inactive
same,outcome,[12],inactive
same,outcome,[13],inactive
same,outcome,[14],inactive
same,outcome,[19],inactive
same,outcome,[16],inactive
same,outcome,[17],inactive
same,outcome,[18],inactive
CNCc1ccc(NC(=O)c2c[nH]c3c2C(=O)CCC3)cc1,outcome,[1],inactive
same,outcome,[2],inactive
same,outcome,[3],inactive
same,outcome,[4],inactive
same,outcome,[5],inactive
same,outcome,[6],inactive
same,outcome,[7],inactive
same,outcome,"MYC, MYC (gene 4609)",inactive
same,outcome,[8],inactive
same,outcome,[9],inactive
same,outcome,[10],inactive
same,outcome,[11],inactive
same,outcome,[12],inactive
same,outcome,[13],inactive
same,outcome,[14],inactive
same,outcome,[19],inactive
same,outcome,[15],inactive
same,outcome,[16],inactive
same,outcome,[17],inactive
same,outcome,[18],inactive
